Consider 67 compounds from the antibiotic and cytotoxicity screens of Wong et al. (2023).

Molecules are shown by their SMILES. In all, about 39,000 compounds went through this assay and about 3,300 (8.5%) were called active. The entries come from a sample that favours actives as a whole.

This assay has as its system HepG2. Put plainly: cytotoxicity call (relative viability < 0.9). The settings on record: 10 µM.
As for `COc1ccc(NC(=O)Nc2ccc3c(c2)C(=O)N([C@H](C)CO)C[C@@H](C)[C@@H](CN(C)Cc2ccncc2)OCCCC[C@@H](C)O3)cc1`, the cytotoxicity call is “inactive”.

Turning to `Cc1noc(C)c1NC(=O)N[C@@H]1CC[C@H](CC(=O)NCCCN(C)C)O[C@@H]1CO`, the cytotoxicity call is “inactive”.

Take `COc1cccc(C#Cc2ccc3c(c2)O[C@@H](CN(C)C(C)=O)[C@H](C)CN([C@H](C)CO)S3(=O)=O)c1`: the cytotoxicity call was “inactive”.

For `C[C@H](O)C#Cc1ccc2c(c1)O[C@@H](CN(C)C(=O)C1CCCCC1)[C@@H](C)CN([C@H](C)CO)S2(=O)=O`, the cytotoxicity call was “inactive”.

In the case of `C[C@H]1CN([C@@H](C)CO)C(=O)c2cccc(NC(=O)c3nc4ccccc4s3)c2O[C@H]1CN(C)Cc1ccc(Oc2ccccc2)cc1`, the cytotoxicity call is “active”.

In the case of `C[C@@H]1CN([C@H](C)CO)C(=O)Cc2cc(NS(=O)(=O)c3ccc(Cl)cc3)ccc2O[C@H]1CN(C)Cc1ccc(C(F)(F)F)cc1`, the cytotoxicity call is “active”.

In the case of `C[C@H](CO)N1C[C@H](C)[C@@H](CN(C)Cc2ccc(C(F)(F)F)cc2)Oc2ccc(NS(=O)(=O)c3ccc(Cl)cc3)cc2C1=O`, the cytotoxicity call was “active”.

Consider `C[C@H](CO)N1C[C@H](C)[C@H](CN(C)CC2CC2)Oc2cc(C#Cc3cccc(F)c3)ccc2S1(=O)=O`, for which the cytotoxicity call was “inactive”.

For the compound `C[C@H]1CN([C@@H](C)CO)C(=O)c2cccc(NS(=O)(=O)c3cn(C)cn3)c2O[C@@H]1CN(C)C(=O)Nc1ccc2c(c1)OCO2`, the cytotoxicity call was “inactive”.

With `Nc1cncc(Cl)n1`, the cytotoxicity call is “inactive”.

On to `COc1cccc(NC(=O)N(C)C[C@H]2Oc3ncc(C#Cc4ccncc4)cc3C(=O)N([C@@H](C)CO)C[C@@H]2C)c1`, for which the cytotoxicity call was “active”.

With `CC(=O)OC1CCC2(C)C(CCC3C4CC=C(C(C)=O)C4(C)CCC32)C1` (stereo not drawn) [3-beta-ACETOXYALLOPREG-16-EN-20-ONE ], the cytotoxicity call was “inactive”.

With `C[C@@H]1CN([C@H](C)CO)C(=O)c2cc(NS(C)(=O)=O)ccc2O[C@H]1CN(C)Cc1ccc(C(=O)Nc2ccccc2N)cc1`, the cytotoxicity call is “inactive”.

In the case of `C[C@H](CO)N1C[C@H](C)[C@H](CN(C)C(=O)Nc2ccc3c(c2)OCO3)Oc2c(NC(=O)c3ccncc3)cccc2C1=O`, the cytotoxicity call was “inactive”.

Take `COCCCNC(=O)[C@@]1(Sc2ccc(C)cc2)CC(=O)N(Cc2cc(C(F)(F)F)cc(C(F)(F)F)c2)[C@@H]1c1ccc(CO)cc1I`: the cytotoxicity call was “inactive”.

For the compound `COc1ccc(S(=O)(=O)N(C)C[C@H]2Oc3c(NC(=O)NC(C)C)cccc3C(=O)N([C@H](C)CO)C[C@@H]2C)cc1`, the cytotoxicity call is “inactive”.

With `CCOC(=O)/C=C/C(=O)N1CCC=CC1=O`, the cytotoxicity call was “active”.

Regarding `COc1cccc(-n2cc(C(=O)NO)nn2)c1`, the cytotoxicity call was “inactive”.

As for `C[C@H](CO)N1C[C@H](C)[C@@H](CN(C)Cc2ccc(C(=O)O)cc2)Oc2c(NC(=O)C3CC3)cccc2C1=O`, the cytotoxicity call was “inactive”.

For `C[C@H]1CN([C@@H](C)CO)S(=O)(=O)c2ccc(-c3cccnc3)cc2O[C@H]1CN(C)CC1CCOCC1`, the cytotoxicity call is “inactive”.

In the case of `C[C@@H]1CN([C@@H](C)CO)C(=O)c2cc(NC(=O)C3CC3)ccc2O[C@@H]1CN(C)S(=O)(=O)c1cn(C)cn1`, the cytotoxicity call was “inactive”.

In the case of `CC(C)=CCC/C(C)=C/CC/C(C)=C/CC/C(C)=C/CO`, the cytotoxicity call is “inactive”.

In the case of `C[C@@H]1CN([C@H](C)CO)C(=O)c2cc(NC(=O)Cc3ccccc3)ccc2O[C@@H](C)CCCCO[C@H]1CN(C)S(=O)(=O)c1cccs1`, the cytotoxicity call was “inactive”.

For `COc1cccc(NC(=O)N(C)C[C@H]2Oc3cc(C#Cc4ccncc4)ccc3S(=O)(=O)N([C@@H](C)CO)C[C@@H]2C)c1`, the cytotoxicity call is “active”.

As for `C[C@H](CO)N1C[C@H](C)[C@@H](CN(C)S(=O)(=O)c2ccc(F)cc2)Oc2c(NC(=O)C3CC3)cccc2C1=O`, the cytotoxicity call was “inactive”.

On to `C[C@@H]1CCCCO[C@@H](CN(C)S(C)(=O)=O)[C@H](C)CN([C@H](C)CO)C(=O)c2cc(N(C)C)ccc2O1`, for which the cytotoxicity call is “inactive”.

In the case of `C[C@H]1CCCCO[C@@H](CN(C)S(=O)(=O)c2ccc(F)cc2)[C@@H](C)CN([C@@H](C)CO)C(=O)c2cc(NC(=O)Nc3cccc4ccccc34)ccc2O1`, the cytotoxicity call was “inactive”.

For the compound `CCSc1cccc2cccnc12`, the cytotoxicity call is “inactive”.

Turning to `C[C@H](CO)N1C[C@H](C)[C@H](CN(C)Cc2ccc(Oc3ccccc3)cc2)Oc2ccc(NC(=O)CCCN(C)C)cc2CC1=O`, the cytotoxicity call was “inactive”.

On to `COc1cccc(-c2cn(CC[C@@H]3CC[C@H](NC(=O)CN(C)C)[C@H](CO)O3)nn2)c1`, for which the cytotoxicity call was “inactive”.

As for `O=C1CCc2cc(OCCCCc3nnnn3C3CCCCC3)ccc2N1`, the cytotoxicity call was “inactive”.

Turning to `CN(C)Cc1ccc(O)c(CN(C)C)n1`, the cytotoxicity call is “inactive”.

On to `O=C(O)[C@H]1C2C(=O)N3CCCO[C@@H]3[C@]23C=C[C@H]1O3` (some centres not stated), for which the cytotoxicity call was “inactive”.

As to `CN(C)C1CCN(C(=O)c2cnc(-c3noc4cc(-c5ccccc5C(F)(F)F)ccc34)s2)CC1`, the cytotoxicity call was “active”.

On to `Cc1cc(C)n(-c2nc(=O)cc(C)[nH]2)n1`, for which the cytotoxicity call was “inactive”.

For the compound `C#CC1(O)CCC2C3CCC4=C(CCC(=O)C4)C3CCC21C` (configuration not stated), the cytotoxicity call was “inactive”.

Take `O=C(C[C@@H]1CC[C@H]2[C@@H](COC[C@H](O)CN2C(=O)Nc2ccc(F)cc2)O1)NCCCN1CCOCC1`: the cytotoxicity call is “inactive”.

As to `Cc1noc(C)c1S(=O)(=O)N(C)C[C@H]1OCCCC[C@@H](C)Oc2ccc(NC(=O)Nc3ccc(C(F)(F)F)cc3)cc2C(=O)N([C@H](C)CO)C[C@@H]1C`, the cytotoxicity call was “active”.

On to `C[C@@H]1CN([C@H](C)CO)C(=O)c2cc(NC(=O)Nc3ccc4c(c3)OCO4)ccc2O[C@@H](C)CCCCO[C@@H]1CN(C)S(=O)(=O)c1ccccc1`, for which the cytotoxicity call was “inactive”.

`COc1ccc([Si](C)(C)[C@H]2[C@H](CC(=O)N(CCO)Cc3ccccc3)O[C@@]3(C(=O)N(C)c4c(Br)cc(C)cc43)[C@@H]2C)cc1`: the cytotoxicity call is “active”.

`Cc1noc(C)c1S(=O)(=O)Nc1ccc2c(c1)C(=O)N([C@H](C)CO)C[C@@H](C)[C@H](CN(C)C)OCCCC[C@@H](C)O2`: the cytotoxicity call is “inactive”.

Regarding `CC(C)CCCC(C)C1CCC2C3CCC4CC(O)CCC4(C)C3CCC12C` (stereo not drawn) [5alpha-CHOLESTANOL ], the cytotoxicity call is “inactive”.

Turning to `COC1C(C(=O)O)OC(C)C(O)C1O.COC1OC(C(=O)O)C(O)C(O)C1O` (configuration not stated) [ALGINIC ACID [Mol Wt ~200,000; monomers shown] ], the cytotoxicity call was “active”.

Turning to `C[C@H](CO)N1C[C@H](C)[C@@H](CN(C)C(=O)NC2CCCCC2)OCCCC[C@H](C)Oc2ccc(NS(=O)(=O)c3ccc(F)cc3)cc2C1=O`, the cytotoxicity call is “inactive”.

As for `C#CCN(O[C@@H](/C=C/[C@@H](O)CCn1cc(-c2cccc(/C=C/C(=O)NO)c2)nn1)C1CC1)[C@@H](Cc1ccccc1)C(=O)OC`, the cytotoxicity call is “inactive”.

Take `CN1CCN(C(=O)C[C@H]2CC[C@@H]3[C@@H](COc4ccc(NC(=O)C5CCCCC5)cc4C(=O)N3C)O2)CC1`: the cytotoxicity call was “inactive”.

In the case of `Cn1nccc1C(=O)NCCN`, the cytotoxicity call is “inactive”.

On to `C[C@H]1CCCCO[C@H](CN(C)C(=O)Nc2cccc3ccccc23)[C@@H](C)CN([C@@H](C)CO)C(=O)c2cc(NC(=O)CCC(F)(F)F)ccc2O1`, for which the cytotoxicity call was “active”.

Regarding `O=C(C[C@@H]1CC[C@@H]2[C@H](COC[C@H](O)CN2C(=O)Nc2cccc(Cl)c2)O1)NCCCN1CCOCC1`, the cytotoxicity call is “inactive”.

On to `COCCOC(=O)N1C(=O)[C@@]2(c3cc(C#CC4(O)CCCCCC4)ccc31)[C@H](c1ccc(OCCO)cc1)N1[C@H](c3ccccc3)[C@H](c3ccccc3)OC(=O)[C@H]1[C@@H]2C(=O)N1CCN(c2ncccn2)CC1`, for which the cytotoxicity call was “inactive”.

Regarding `COc1ccc(S(=O)(=O)N(C)C[C@H]2Oc3ccc(NC(=O)Cc4ccccc4)cc3C(=O)N([C@H](C)CO)C[C@@H]2C)cc1`, the cytotoxicity call was “inactive”.

As for `CC(C)C#Cc1cnc2c(c1)C(=O)N([C@H](C)CO)C[C@H](C)[C@@H](CN(C)C(=O)c1ccc3c(c1)OCO3)O2`, the cytotoxicity call is “inactive”.

For the compound `O=C(CCCCCCC(=O)Nc1ccc([C@H]2C[C@H](c3ccccc3)O[C@H](c3cccc(Oc4ccccc4)c3)O2)cc1)NO`, the cytotoxicity call is “inactive”.

For `NS(=O)(=O)c1ccc(F)c([N+](=O)[O-])c1`, the cytotoxicity call was “inactive”.

In the case of `CN(C)C(=O)N1C[C@@H]2[C@@H](C1)C(=O)N(C)C21CCN(S(C)(=O)=O)CC1`, the cytotoxicity call is “inactive”.

As for `C[C@@H]1CN([C@@H](C)CO)C(=O)Cc2cc(NC(=O)Cc3cn(C)c4ccccc34)ccc2O[C@@H]1CN(C)CC1CCCCC1`, the cytotoxicity call is “active”.

With `Cc1noc(C)c1NC(=O)N(C)C[C@@H]1OCCCC[C@H](C)Oc2ccc(NC(=O)Nc3ccc(C(F)(F)F)cc3)cc2C(=O)N([C@@H](C)CO)C[C@@H]1C`, the cytotoxicity call is “active”.

In the case of `C[C@H]1CN([C@@H](C)CO)C(=O)c2cccc(NC(=O)Nc3ccc(F)cc3)c2O[C@@H]1CN(C)C(=O)Nc1ccc(C(F)(F)F)cc1`, the cytotoxicity call is “inactive”.

As for `C[C@@H]1CN([C@@H](C)CO)C(=O)Cc2cc(NC(=O)Cc3ccccc3)ccc2O[C@H]1CN(C)Cc1ccc(Oc2ccccc2)cc1`, the cytotoxicity call was “inactive”.

Turning to `O=C(OCc1ccccc1)c1ccccc1`, the cytotoxicity call was “active”.

Turning to `CN[C@H]1CN(c2ccc3c(=O)c(C(=O)O)cn(-c4nccs4)c3n2)C[C@@H]1OC`, the cytotoxicity call was “inactive”.

For the compound `COc1cccc(NC(=O)N(C)C[C@@H]2Oc3ncc(C#Cc4ccncc4)cc3C(=O)N([C@@H](C)CO)C[C@@H]2C)c1`, the cytotoxicity call was “inactive”.

Consider `C[C@@H]1CCCCO[C@@H](CN(C)Cc2ccc(C(F)(F)F)cc2)[C@H](C)CN([C@H](C)CO)C(=O)c2cc(NC(=O)Nc3ccc(C(F)(F)F)cc3)ccc2O1`, for which the cytotoxicity call was “inactive”.

Turning to `Cc1noc(C)c1NC(=O)N(C)C[C@@H]1Oc2ccc(NC(=O)Cn3cnnn3)cc2C(=O)N([C@H](C)CO)C[C@@H]1C`, the cytotoxicity call was “inactive”.

Consider `O=C(C[C@@H]1CC[C@@H]2[C@H](COC[C@H](O)CN2S(=O)(=O)c2ccc(F)cc2)O1)NCc1ccc(Cl)c(Cl)c1`, for which the cytotoxicity call was “inactive”.

With `CO[C@@H]1CN(C)C(=O)c2cc(NC(=O)C3CC3)ccc2OC[C@H](C)N(C(=O)Cc2ccccn2)C[C@H]1C`, the cytotoxicity call is “inactive”.

As for `C[C@H](CO)N1C[C@H](C)[C@@H](CN(C)S(=O)(=O)c2ccc(Cl)cc2)Oc2ccc(NC(=O)C3CC3)cc2C1=O`, the cytotoxicity call was “inactive”.
